{
  "source": "PubChem BioAssay AID559",
  "about": "(PCMD, 2006)",
  "note": "Out of some 62,000 compounds screened, about 100 (0.2%) were called active. Cut-off read from the data, not from the text of the source: active = inhibition above about 20%; inactive = the rest. The full list was thinned out, with actives kept by preference.",
  "data": [
    {"target": "DNA-directed RNA polymerase subunit beta (Escherichia coli (strain K12)) (UniProt P0A8V2)", "sequence (P0A8V2 whole entry, looked up)": "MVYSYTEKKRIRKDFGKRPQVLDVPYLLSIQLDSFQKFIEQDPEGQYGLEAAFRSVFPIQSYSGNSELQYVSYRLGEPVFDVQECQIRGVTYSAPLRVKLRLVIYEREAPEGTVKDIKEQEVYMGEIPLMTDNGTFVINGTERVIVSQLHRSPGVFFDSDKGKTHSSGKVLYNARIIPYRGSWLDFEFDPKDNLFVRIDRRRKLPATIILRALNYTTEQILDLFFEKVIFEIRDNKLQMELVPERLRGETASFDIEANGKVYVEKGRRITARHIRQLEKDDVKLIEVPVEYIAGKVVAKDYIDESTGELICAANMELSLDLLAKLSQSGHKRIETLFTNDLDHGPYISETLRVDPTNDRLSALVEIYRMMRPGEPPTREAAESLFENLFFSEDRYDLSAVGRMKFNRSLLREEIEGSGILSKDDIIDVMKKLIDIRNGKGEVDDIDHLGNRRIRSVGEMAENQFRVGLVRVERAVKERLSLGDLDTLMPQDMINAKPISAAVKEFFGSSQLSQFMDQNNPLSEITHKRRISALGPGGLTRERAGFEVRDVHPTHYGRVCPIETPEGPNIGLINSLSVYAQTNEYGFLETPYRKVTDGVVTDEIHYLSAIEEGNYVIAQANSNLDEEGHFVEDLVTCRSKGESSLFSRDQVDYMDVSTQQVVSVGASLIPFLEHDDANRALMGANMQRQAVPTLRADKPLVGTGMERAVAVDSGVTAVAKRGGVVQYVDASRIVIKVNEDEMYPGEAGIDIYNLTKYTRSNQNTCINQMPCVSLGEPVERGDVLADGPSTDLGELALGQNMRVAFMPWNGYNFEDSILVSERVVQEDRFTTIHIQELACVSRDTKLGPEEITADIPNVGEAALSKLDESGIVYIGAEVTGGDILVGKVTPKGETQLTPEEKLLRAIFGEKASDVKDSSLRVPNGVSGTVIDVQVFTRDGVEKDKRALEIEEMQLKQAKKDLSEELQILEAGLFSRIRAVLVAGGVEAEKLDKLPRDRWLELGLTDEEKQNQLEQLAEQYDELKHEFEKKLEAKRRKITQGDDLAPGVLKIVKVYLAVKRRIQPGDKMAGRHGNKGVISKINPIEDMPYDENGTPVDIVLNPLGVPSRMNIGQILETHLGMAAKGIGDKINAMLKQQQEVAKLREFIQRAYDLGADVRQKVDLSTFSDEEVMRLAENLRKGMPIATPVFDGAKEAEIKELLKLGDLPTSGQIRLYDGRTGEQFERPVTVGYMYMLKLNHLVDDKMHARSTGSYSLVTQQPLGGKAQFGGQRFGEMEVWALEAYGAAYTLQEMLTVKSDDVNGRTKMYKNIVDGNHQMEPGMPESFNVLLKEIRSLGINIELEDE", "assay": "bacterial RNA polymerase transcription inhibition – biochemical (AID 559);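 note: 0% = enzyme without compound and 100% = no enzyme blank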", "conditions": "E. coli RNA polymerase, fluorescence transcription assay; active compounds read high;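 tested at 10 µM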", "values": [
      {"smiles": "O=C(Nc1nc2cc3c(cc2s1)OCCO3)c1cccc(S(=O)(=O)N2CCOCC2)c1", "inhibition": "-1.12% (inactive)"},
      {"smiles": "Cc1cc(C)n(C(=O)c2ccc(S(=O)(=O)N3CCCC3)cc2)n1", "inhibition": "-6.35% (inactive)"},
      {"smiles": "CC(C)C(c1nnnn1Cc1ccccc1)N1CCC(C(N)=O)CC1", "note": "(stereo not drawn)", "inhibition": "9.07% (inactive)"},
      {"smiles": "Cc1ccc(C)c2[nH]c(=O)c(CCNC(=O)CC(C)C)cc12", "inhibition": "6.91% (inactive)"},
      {"smiles": "Cc1ccccc1CN1CCN(CC(=O)NCc2ccccn2)C1=O", "inhibition": "-3.92% (inactive)"},
      {"smiles": "Cc1cc(C)c(C(=O)CN2C(=O)CCC2=O)cc1C", "inhibition": "1.27% (inactive)"},
      {"smiles": "O=C(NCC1CCCO1)C(C(=O)c1ccccc1)n1cc(Cl)ccc1=O", "note": "(stereo not drawn)", "inhibition": "-2.02% (inactive)"},
      {"smiles": "CCN1C(=O)/C(=C2/Sc3ccccc3N2CCCS(=O)(=O)O)SC1=S", "inhibition": "14% (inactive)"},
      {"smiles": "COC(=O)CCSc1nccn1Cc1ccccc1", "inhibition": "2.17% (inactive)"},
      {"smiles": "c1ccc(-n2ncc3c(N4CCCC4)ncnc32)cc1", "inhibition": "10.9% (inactive)"},
      {"smiles": "CCc1c(C)c2c(C)[nH]nc2oc1=O", "inhibition": "6.94% (inactive)"},
      {"smiles": "O=C1CC(c2ccccc2)C(=O)N1c1cccc(O)c1", "note": "(stereo not drawn)", "inhibition": "4.1% (inactive)"},
      {"smiles": "Cc1ccc(CC2CC(=O)N(c3ccc4c(c3)OCCO4)C2=O)cc1", "note": "(stereo not drawn)", "inhibition": "7.6% (inactive)"},
      {"smiles": "NC(=O)C1CCN(C(=O)c2ccc(C(F)(F)F)cc2)CC1", "inhibition": "2.29% (inactive)"},
      {"smiles": "Cc1ccc(Cn2c(NC(=O)c3ccco3)nc3ccccc32)cc1", "inhibition": "3.14% (inactive)"},
      {"smiles": "CC(C)(C)c1cc(CN2CCN(CCC#N)CC2)cc(C(C)(C)C)c1O", "inhibition": "2.69% (inactive)"},
      {"smiles": "O=C(c1cccs1)N(C(=O)c1cccs1)c1ccccn1", "inhibition": "4.36% (inactive)"},
      {"smiles": "CC(C)(C)c1ccc(C(=O)CSc2ncn[nH]2)cc1", "inhibition": "5.03% (inactive)"},
      {"smiles": "CCOc1ccc(NC(=O)CCC(=O)n2nc(C)cc2C)cc1", "inhibition": "7.47% (inactive)"},
      {"smiles": "CCc1c(C)sc(NC(=O)c2ccc(Br)o2)c1C(=O)OC", "inhibition": "3.85% (inactive)"},
      {"smiles": "O=C(Nc1cc(N2CCOCC2)ncn1)NC1(C(F)(F)F)Oc2ccc(Cl)cc2O1", "note": "(stereo not drawn)", "inhibition": "35.4% (active)"},
      {"smiles": "O=C(Nc1cccc(Cl)c1)OCc1ccccn1", "inhibition": "5.59% (inactive)"},
      {"smiles": "CCOC(=O)C1CCCN(C(=O)c2sc3nc(C)nc(N4CCOCC4)c3c2C)C1", "note": "(stereo not drawn)", "inhibition": "6.92% (inactive)"},
      {"smiles": "CCOC(=O)N1CCN(C(=O)c2ccc3nc4cc(Cl)ccc4c(=O)n3c2)CC1", "inhibition": "-20.1% (inactive)"},
      {"smiles": "CCOC(=O)c1ccc(-c2ccc(C(=O)Nc3cccnc3)o2)cc1", "inhibition": "14.4% (inactive)"},
      {"smiles": "Cc1c(NC(=O)Nc2ccccc2Cl)sc(=S)n1C", "inhibition": "4.97% (inactive)"},
      {"smiles": "COc1ccc(OCC(=O)OCC(=O)Nc2ccc(S(=O)(=O)N3CCCCC3)cc2)cc1", "inhibition": "6.57% (inactive)"},
      {"smiles": "O=C(CSc1n[nH]c(-c2cccnc2)n1)Nc1ccnc2ccccc12", "inhibition": "11.1% (inactive)"},
      {"smiles": "CCn1c(SCC(=O)Nc2cccc(F)c2)nnc1-c1cc2cc(Br)ccc2o1", "inhibition": "9.56% (inactive)"},
      {"smiles": "CCOC(=O)NC(C(F)(F)F)(C(F)(F)F)P(=O)(c1ccccc1)c1ccccc1", "inhibition": "12.5% (inactive)"},
      {"smiles": "COc1ccccc1-c1c(C)nn2c(C)c(C(C)=O)cnc12", "inhibition": "1.22% (inactive)"},
      {"smiles": "Cn1c2c(c(=O)n(C)c1=O)C1c3ccccc3OCC1C(C)(C)O2", "note": "(stereo not drawn)", "inhibition": "11.7% (inactive)"},
      {"smiles": "Cc1cccc(N2C(=O)SC(N(CC(=O)O)c3cccc(C)c3)C2=O)c1", "note": "(stereo not drawn)", "inhibition": "6.1% (inactive)"},
      {"smiles": "O=C(CCCOc1ccccc1)Nc1cccc(C(=O)O)c1", "inhibition": "5.97% (inactive)"},
      {"smiles": "COc1ccc(-n2nnc3c(=O)n(CC(=O)OCc4ccccc4)cnc32)cc1", "inhibition": "1.78% (inactive)"},
      {"smiles": "O=C(N1CCOCC1)N1CCOCC1", "inhibition": "0.65% (inactive)"},
      {"smiles": "Cc1ccc(NC(=O)CN(C)S(=O)(=O)c2cnc[nH]2)cc1C", "inhibition": "6.13% (inactive)"},
      {"smiles": "O=C1c2oc3ccc(Br)cc3c(=O)c2C(c2cccc(F)c2)N1CCO", "note": "(stereo not drawn)", "inhibition": "2.5% (inactive)"},
      {"smiles": "O=C(NCc1ccccc1)C1C(=O)N(Cc2ccccc2)C(=O)C1C1(O)CCCC1", "note": "(stereo not drawn)", "inhibition": "-8.01% (inactive)"},
      {"smiles": "CN1C(=O)c2ccc(NC(=O)c3c(F)c(F)c(F)c(F)c3F)cc2C1=O", "inhibition": "11.6% (inactive)"},
      {"smiles": "CCC(C(=O)N1CCOCC1)n1c(C(=O)OC)cc2occc21", "note": "(stereo not drawn)", "inhibition": "-1.1% (inactive)"},
      {"smiles": "CCOC(=O)C1C(=O)C=C(c2ccc(OC)cc2)CC1c1ccco1", "note": "(stereo not drawn)", "inhibition": "0.68% (inactive)"},
      {"smiles": "COCCCNC(=O)c1ccc(CNS(=O)(=O)c2ccc(NC(C)=O)cc2)cc1", "inhibition": "-9.1% (inactive)"},
      {"smiles": "CCOc1cc(-c2nc3cc(C)ccn3c2NCC2CCCO2)ccc1O", "note": "(stereo not drawn)", "inhibition": "6.06% (inactive)"},
      {"smiles": "CCOc1ccc(Cn2c(SCCCCC#N)nc3c2c(=O)n(C)c(=O)n3C)cc1OCC", "inhibition": "1.66% (inactive)"},
      {"smiles": "C=CCOC(=O)C1=C(C)OC(N)=C(C#N)C1c1ccc(F)cc1", "note": "(stereo not drawn)", "inhibition": "0.25% (inactive)"},
      {"smiles": "Cc1ccccc1-n1c(SCC(=O)NCc2cccs2)nnc1-c1ccncc1", "inhibition": "-3.22% (inactive)"},
      {"smiles": "COc1cc(C2C3C(=O)N(c4ccccc4)C(=O)C3ON2c2ccccc2)ccc1O", "note": "(stereo not drawn)", "inhibition": "6.83% (inactive)"},
      {"smiles": "CCOc1ccc(NS(=O)(=O)c2ccc(OCC(=O)NCCCOC)cc2)cc1", "inhibition": "0.48% (inactive)"},
      {"smiles": "CCC(=O)Nc1cccc(NC(=O)c2cccnc2)c1", "inhibition": "1.22% (inactive)"},
      {"smiles": "COC(=O)[C@H](Cc1ccccc1)NC(=O)Nc1ccc(S(N)(=O)=O)cc1", "inhibition": "10.2% (inactive)"},
      {"smiles": "Cc1ccc2c(c1)sc1ncc(NC(=O)c3ccccc3)c(=O)n12", "inhibition": "-11.4% (inactive)"},
      {"smiles": "CCOCC(=O)Nc1cc(OC)c(Cl)cc1OC", "inhibition": "5.42% (inactive)"},
      {"smiles": "Cn1cccc1C(=O)NC(=O)COC(=O)Cc1coc2ccc3ccccc3c12", "inhibition": "4.62% (inactive)"},
      {"smiles": "Cn1c(SCC(=O)Nc2cccc(O)c2)nnc1-c1ccc(S(=O)(=O)N2CCOCC2)cc1", "inhibition": "0.17% (inactive)"},
      {"smiles": "CC(C)Cc1cc(C(=O)NCCc2ccccc2)no1", "inhibition": "-0.72% (inactive)"},
      {"smiles": "CC(=O)OCc1cc(=O)n(C)c(=O)n1C", "inhibition": "-0.42% (inactive)"},
      {"smiles": "CCCCOc1ccc(NC(=O)CSCC(=O)OCC)cc1", "inhibition": "20.6% (active)"},
      {"smiles": "c1cnn(-c2cc(N3CCOCC3)ncn2)c1", "inhibition": "-13.1% (inactive)"},
      {"smiles": "CCNc1nc(N)nc(Oc2ccc(OCC)nn2)n1", "inhibition": "16.5% (inactive)"},
      {"smiles": "CC1CCN(Cc2nc3c(c(=O)n(C)c(=O)n3C)n2Cc2cccc3ccccc23)CC1", "inhibition": "11.8% (inactive)"},
      {"smiles": "C=CCNc1nnc(SCC(=O)N2CCCCC2)c2ccccc12", "inhibition": "5.18% (inactive)"},
      {"smiles": "CCCOc1ccccc1-c1nc(SCCC(=O)O)n[nH]1", "inhibition": "4.03% (inactive)"}
    ]}
  ]
}
